Measurements taken from PubChem BioAssay (NCI).
This is part of a sample that, as a whole, favours compounds with a hit. Of some 83,000 tested, about 20% had one in any assay.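 96-well plates, one dose, 48 hours. Percent growth reported; active if below 10.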 Values without a mark were called inactive. Active and inactive are the calls of the source.

Tests used:
Experiment in all cases: NCI-60 one-dose screen, 48 h (100 = growth as untreated, 0 = no growth, -100 = all killed)
Conditions in all cases: 10 µM unless noted
SK-MEL-2 melanoma = test system: SK-MEL-2 melanoma
EKVX NSCLC = test system: EKVX NSCLC
SN12C renal = test system: SN12C renal
UO-31 renal = test system: UO-31 renal
TK-10 renal = test system: TK-10 renal
ACHN renal = test system: ACHN renal
CAKI-1 renal = test system: CAKI-1 renal
A498 renal = test system: A498 renal
CCRF-CEM leukemia = test system: CCRF-CEM leukemia
MOLT-4 leukemia = test system: MOLT-4 leukemia
SR leukemia = test system: SR leukemia
RPMI-8226 leukemia = test system: RPMI-8226 leukemia
OVCAR-8 ovarian = test system: OVCAR-8 ovarian
OVCAR-5 ovarian = test system: OVCAR-5 ovarian
OVCAR-4 ovarian = test system: OVCAR-4 ovarian
SK-OV-3 ovarian = test system: SK-OV-3 ovarian
IGROV1 ovarian = test system: IGROV1 ovarian
OVCAR-3 ovarian = test system: OVCAR-3 ovarian
HS 578T breast = test system: HS 578T breast
NCI/ADR-RES ovarian = test system: NCI/ADR-RES ovarian

SMILES	growth (SK-MEL-2 melanoma)	growth (EKVX NSCLC)	growth (SN12C renal)	growth (UO-31 renal)	growth (TK-10 renal)	growth (ACHN renal)	growth (CAKI-1 renal)	growth (A498 renal)	growth (CCRF-CEM leukemia)	growth (MOLT-4 leukemia)	growth (SR leukemia)	growth (RPMI-8226 leukemia)	growth (OVCAR-8 ovarian)	growth (OVCAR-5 ovarian)	growth (OVCAR-4 ovarian)	growth (SK-OV-3 ovarian)	growth (IGROV1 ovarian)	growth (OVCAR-3 ovarian)	growth (HS 578T breast)	growth (NCI/ADR-RES ovarian)
O=C(Cn1c[n+](CC(=O)c2ccc([N+](=O)[O-])cc2)c2ccccc21)Nc1cccc2cccnc12	41.4%	73.6%	30%	66%	114%	93.8%	84.1%	94.7%	89.4%	92.8%	61.8%	10.2%	93.2%	93.9%	20.4%	109%	71.1%	38.6%	74.6%	102%
OCc1cnccc1NCCCOc1ccccc1	107%	105%	94.3%	87.9%	92.5%	108%	95.7%	91.9%	88.8%	96.6%	99.9%	100%	102%	113%	102%	114%	110%	107%	98.7%	102%
COc1ccc(/C=C2\COc3ccc(-c4ccccc4)cc3C2=O)c(OC)c1	101%	161%	83.8%	86.2%	94.8%	93%	116%	128%	71.2%	57.9%	69.1%	77.4%	96.4%	101%	64.7%	107%		98.3%	125%	72.6%
CCOC(=O)C1=C(CCl)NC(=O)NC1c1ccc2c(c1)OCO2 (configuration not stated)	69.5%	52.7%	20.1%	56.9%	57.3%	31%	47%	98%	10.8%	37.7%	28%	15.3%	45.7%	24.6%	32.5%	81.8%	37.2%	24.8%	71.9%	58.6%
COc1ccc2c(c1)oc1c(C)c3c(c(C)c12)C(=O)N(N)C3=O	93%	49.1%	38.7%	-45.8% (active)	-4.02% (active)	-23.7% (active)	34.2%	-7.39% (active)	55.8%	17.4%	26.2%	59.5%	26.9%	40.4%	-20.8% (active)	61.2%	26.8%		19.1%	28.6%
Cc1nnc2c(Cc3ccccc3)nc3ccccc3n12	110%	90.9%	99.6%	90.8%	101%	100%	88.3%	90.6%	91.1%	91.2%	94.6%	93.2%	104%	90.7%		99.1%	121%	94%	104%	87.4%
N#C/C(=C\c1ccc([N+](=O)[O-])s1)c1nc2cc(Cl)ccc2s1	-19.6% (active)	7.23% (active)	-27.5% (active)	-15.8% (active)	34.8%	-46.6% (active)	43.3%	114%	0.557% (active)	8.53% (active)	-0.613% (active)	-13.4% (active)	3.27% (active)	63.6%	13.4%	65.1%	-16.2% (active)	20.9%	77.6%	-5.71% (active)
OC(c1ccc(F)c(C(F)(F)F)c1)c1cnccc1NC1CCCCC1 (configuration not stated)	89.6%	69.3%	65.3%	49.6%	71.1%	81.9%	64.3%	59.6%	57.2%	56%	16.6%	16.9%	81.8%	85.3%	64.8%	103%	70%	72.3%	77.3%	74.7%
C[C@H]1[C@H](C)CC[C@]2(C(=O)Nc3ccc4ncccc4c3)CC[C@]3(C)C(=CC[C@@H]4[C@@]5(C)CCCNC(C)(C)[C@@H]5CC[C@]43C)[C@H]12	90.5%	76.6%	-86.1% (active)	-76.5% (active)	102%	-75.1% (active)	26.7%	98.3%	-25.5% (active)	-47.9% (active)	-49.2% (active)	-42.3% (active)	-80.5% (active)	74.9%	27.8%	103%	-73.3% (active)	-45.1% (active)	-53.3% (active)	-48.6% (active)
Nc1ccccc1NC(=O)c1ccc(-n2nc(-c3ccccc3)c3ccccc32)cc1	94.3%	89.7%	52.3%	-62.7% (active)	94.1%	90.6%	73.4%	89.8%	9.38% (active)	4.66% (active)	48.6%	-8.09% (active)	62.6%	87.1%	77%	107%	68.5%	72.6%	83.5%	54%
CCc1c2c(nc3ccc(OCc4ccc(B(O)O)cc4)cc13)-c1cc3c(c(=O)n1C2)COC(=O)[C@]3(O)CC	7.66% (active)	25.4%	6.55% (active)	-15.8% (active)	27.5%	-12.6% (active)	-21% (active)	-58.4% (active)	4.37% (active)	-5.64% (active)	-2.77% (active)	6.35% (active)	6.94% (active)	11.5%	24.2%	-4.91% (active)	17.6%	6.75% (active)	36.7%	-0.104% (active)
COc1cc(/C=C2\COc3ccc(-c4ccccc4)cc3C2=O)cc(OC)c1	83.9%	102%	80.5%	77.1%	103%	88.7%	71.6%	95.5%	20.3%	30.7%	58.5%	3.36% (active)	56.2%	106%	63.8%	108%	90.8%	69%	92.9%	61%
N#C/C(=C\c1ccccn1)c1nc2cc(Cl)ccc2s1	95.9%	56%	64.7%	44.3%	119%	75.8%	66.5%	64.6%	63.9%	75.6%	40.3%	59.3%	73.1%	96.8%	71.5%	62.9%	42%	75.4%	53.7%	77%
O=C(/C(=C\c1ccc([N+](=O)[O-])cc1)S(=O)Cc1ccc(Cl)cc1)c1ccc(Cl)cc1 (configuration not stated)	94.6%	98.5%	49.6%	70.4%	91.9%	64.6%	83.8%	77.4%	22%	25.1%	15%	1.3% (active)	73.6%	73.6%	81.1%	105%	62.7%	73.7%	85.1%	71.7%
NS(=O)(=O)c1ccc(CCN2C(=O)c3cc(Cl)c(Cl)cc3C2=O)cc1	96.5%	103%	107%	93%	88.5%	105%	96.6%	104%	98%	92.4%	96%	104%	106%	108%	104%	113%	107%	109%	108%	105%
